PubChem BioAssay (NCATS)
Inconclusive results are not listed. A number with no mark means an inactive call. Calls of active or inactive are those of the source. The call rests on the fitted dose curve; in most records, active means well fitted curve in the direction sought with a large enough effect; inconclusive means small, poorly fitted or top-dose-only effect, or another doubt; inactive means no such curve, though single readings can be large; an effect the other way counts as inactive or inconclusive.

Columns and labels:
[1] = Quantitative High-Throughput drug screen in 47 multiple myeloma cell lines against the NCATS MIPE library collection: KMS12BM_JCRB cell viability assay (AID 1918971); further: nearly all actives have a fitted effect of over 35% in size
How it was run: (§1)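 qHTS of the MIPE 4.0 collection: 500 myeloma cells/well, 48 h drug exposure at 37C in 5% CO2, then CellTiter-Glo for 5 min at room temperature before luminescence reading.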

[2] = Quantitative High-Throughput drug screen in 47 multiple myeloma cell lines against the NCATS MIPE library collection: KMS12PE_JCRB cell viability assay (AID 1918972); further: nearly all actives have a fitted effect of over 30% in size;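 on viability: 100% = DMSO only wells and 0% = wells with media alone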
How it was run: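 Inhibition of cell viability is measured here. Each line was plated at 500 cells per well, treated with MIPE 4.0 drugs, kept 48 hours at 37C, then assayed for ATP content by CellTiter-Glo luminescence.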

[3] = Quantitative High-Throughput drug screen in 47 multiple myeloma cell lines against the NCATS MIPE library collection: MMM1_PLB cell viability assay (AID 1918976); further: nearly all actives have a fitted effect of over 35% in size
How it was run: (§2)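 ATP-based luminescence (CellTiter-Glo, 5 min RT incubation) quantified surviving cells following two days' treatment with MIPE 4.0 agents at 37 °C, 5% CO2.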

[4] = Quantitative High-Throughput drug screen in 47 multiple myeloma cell lines against the NCATS MIPE library collection: MOLP8_DSMZ cell viability assay (AID 1918977); further: nearly all actives have a fitted effect of over 45% in size;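 on viability (% of control): 100% = DMSO-only wells and 0% = media-only wells without cells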
How it was run: as §2

[5] = Quantitative High-Throughput drug screen in 47 multiple myeloma cell lines against the NCATS MIPE library collection: MM1S_ATCC cell viability assay (AID 1918980); further: nearly all actives have a fitted effect of over 45% in size;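 on viability (% of control): 100% = wells with DMSO only and 0% = wells with media only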
How it was run: as §2

[6] = Quantitative High-Throughput drug screen in 47 multiple myeloma cell lines against the NCATS MIPE library collection: MM1R_ATCC cell viability assay (AID 1918981); further: nearly all actives have a fitted effect of over 35% in size
How it was run: as §2

[7] = Quantitative High-Throughput drug screen in 47 multiple myeloma cell lines against the NCATS MIPE library collection: LP1_DSMZ cell viability assay (AID 1918982); further: nearly all actives have a fitted effect of over 35% in size
How it was run: as §2

[8] = Quantitative High-Throughput drug screen in 47 multiple myeloma cell lines against the NCATS MIPE library collection: KMS28PE_JCRB cell viability assay (AID 1918983); further: nearly all actives have a fitted effect of over 35% in size
How it was run: as §2

[9] = Quantitative High-Throughput drug screen in 47 multiple myeloma cell lines against the NCATS MIPE library collection: OCIMY5_PLB cell viability assay (AID 1918988); further: nearly all actives have a fitted effect of over 65% in size
How it was run: as §2

[10] = Quantitative High-Throughput drug screen in 47 multiple myeloma cell lines against the NCATS MIPE library collection: U266_ATCC cell viability assay (AID 1919864); further: nearly all actives have a fitted effect of over 35% in size
How it was run: as §2

[11] = Quantitative High-Throughput drug screen in 47 multiple myeloma cell lines against the NCATS MIPE library collection: KMS26_JCRB cell viability assay (AID 1918975); further: nearly all actives have a fitted effect of over 45% in size;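 on viability (% of DMSO): 100% = DMSO-treated wells and 0% = wells with media only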
How it was run: as §1

[12] = Quantitative High-Throughput drug screen in 47 multiple myeloma cell lines against the NCATS MIPE library collection: NCIH929_DSMZ cell viability assay (AID 1918978); further: nearly all actives have a fitted effect of over 35% in size
How it was run: as §2

[13] = Quantitative High-Throughput drug screen in 47 multiple myeloma cell lines against the NCATS MIPE library collection: KMS34_JCRB cell viability assay (AID 1918985); further: nearly all actives have a fitted effect of over 40% in size
How it was run: as §2

[14] = Quantitative High-Throughput drug screen in 47 multiple myeloma cell lines against the NCATS MIPE library collection: OCIMY7_PLB cell viability assay (AID 1918987); settings: OCI-MY7 myeloma viability, CellTiter-Glo ATP, 48 h; viability (% of DMSO): at 45.8 µM (top of the series); further: nearly all actives have a fitted effect of over 65% in size
How it was run: as §2

[15] = Quantitative High-Throughput drug screen in 47 multiple myeloma cell lines against the NCATS MIPE library collection: OPM1_PLB cell viability assay (AID 1918989); further: nearly all actives have a fitted effect of over 40% in size;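 on viability (% of control): 100% = DMSO-only wells and 0% = media-only wells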
How it was run: as §2

[16] = Quantitative High-Throughput drug screen in 47 multiple myeloma cell lines against the NCATS MIPE library collection: OCIMY1_PLB cell viability assay (AID 1918979); further: nearly all actives have a fitted effect of over 35% in size;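 on viability: 100% = DMSO-only wells and 0% = cell-free media-only wells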
How it was run: as §2

[17] = Quantitative High-Throughput drug screen in 47 multiple myeloma cell lines against the NCATS MIPE library collection: SKMM1_PLB cell viability assay (AID 1919863); settings: SKMM1 myeloma viability, CellTiter-Glo ATP, 48 h; viability: stronger effect = lower value; further: nearly all actives have a fitted effect of over 35% in size
How it was run: as §2

[18] = Quantitative High-Throughput drug screen in 47 multiple myeloma cell lines against the NCATS MIPE library collection: L363_DSMZ cell viability assay (AID 1918984); settings: L363 myeloma viability, CellTiter-Glo ATP luminescence, 48 h; viability (% of control): at 45.8 µM (top of the series); further: nearly all actives have a fitted effect of over 40% in size
How it was run: as §2
Potency means the concentration at half of the fitted maximal effect.

| Compound | Potency [1] | Potency [2] | Potency [3] | Potency [4] | Potency [5] | Potency [6] | Potency [7] | Potency [8] | Potency [9] | Potency [10] | Potency [11] | Potency [12] | Potency [13] | Potency [14] | Potency [15] | Potency [16] | viability [17] [%] | Potency [17] | Potency [18] |
| --- | --- | --- | --- | --- | --- | --- | --- | --- | --- | --- | --- | --- | --- | --- | --- | --- | --- | --- | --- |
| CCn1c(-c2nonc2N)nc2cncc(CNC3CCNCC3)c21 | inactive | 1.05 µM (active) | 8.33 µM (active) | 14.8 µM (active) | 14.8 µM (active) | 16.6 µM (active) | inactive | 18.7 µM (active) | 18.7 µM (active) | inactive |  |  |  |  |  |  |  |  |  |
| CCCCC(C)(C)[C@H](O)C=C[C@H]1[C@H](O)CC(=O)[C@H]1CC=CCCCC(=O)O | 18.7 µM (active) | inactive | 16.6 µM (active) |  | 14.8 µM (active) | 18.7 µM (active) |  |  |  | 13.2 µM (active) | 16.6 µM (active) | 18.7 µM (active) | 5.9 µM (active) |  |  |  |  |  |  |
| O=C(C=Cc1ccc(O)cc1)c1ccc(O)cc1O | 20.9 µM (active) | 14.8 µM (active) | 5.9 µM (active) |  | 23.5 µM (active) |  |  | 23.5 µM (active) | 14.8 µM (active) | 23.5 µM (active) | 23.5 µM (active) | 16.6 µM (active) |  | 4.69 µM (active) | 20.9 µM (active) |  |  |  |  |
| CON(C)C(=O)N1N=C(c2cc(F)ccc2F)S[C@]1(CCCN)c1ccccc1 | inactive | 0.001 µM (active) |  | inactive | inactive | inactive | inactive |  | inactive |  | inactive | inactive | inactive | inactive |  | inactive | 61.2 |  |  |
| CC(=O)OCC(=O)[C@@]1(O)CC[C@H]2[C@@H]3CCC4=CC(=O)C=C[C@]4(C)[C@@H]3[C@@H](O)C[C@@]21C | 0.187 µM (active) | inactive | 2.64 µM (active) | 2.35 µM (active) | 0.118 µM (active) |  |  |  |  | inactive |  | 0.187 µM (active) | 0.209 µM (active) |  | inactive | inactive |  | 0.0074 µM (active) |  |
| COc1cc2nccc(Oc3ccc(NC(=O)Nc4ccc(F)cc4F)c(F)c3)c2cc1OC | 11.8 µM (active) | inactive | 0.0935 µM (active) |  |  | 2.96 µM (active) | 9.35 µM (active) | 6.62 µM (active) | 1.87 µM (active) | 11.8 µM (active) |  | inactive |  |  |  |  |  |  | inactive |
| CCc1cc(-c2n[nH]c(C)c2-c2ccc3c(c2)OCCO3)c(O)cc1O | 5.26 µM (active) | 5.26 µM (active) |  | 2.64 µM (active) | 8.33 µM (active) | 6.62 µM (active) |  | 4.18 µM (active) | 3.72 µM (active) | 7.43 µM (active) | 5.26 µM (active) | 8.33 µM (active) | 3.32 µM (active) | 1.66 µM (active) | 6.62 µM (active) |  |  |  | 0.148 µM (active) |
| O=C1C(CCC(O)c2ccc(F)cc2)C(c2ccc(O)cc2)N1c1ccc(F)cc1 (stereo unspecified) | inactive | 20.9 µM (active) |  | inactive |  | inactive | inactive | inactive |  |  | inactive | inactive | inactive | inactive | inactive | inactive | 99.3 |  | inactive |
| O=C(NCCCCN1CCOCC1)c1cc2ccccc2o1 | 0.0743 µM (active) | inactive |  |  |  | inactive | inactive | inactive |  |  | inactive | inactive | inactive |  | inactive | inactive |  |  |  |
| COc1c(C)c2c(c(O)c1CC=C(C)CCC(=O)O)C(=O)OC2 | 3.32 µM (active) | 14.8 µM (active) | 1.18 µM (active) |  | 3.72 µM (active) | 11.8 µM (active) |  | 4.69 µM (active) | 7.43 µM (active) | 8.33 µM (active) |  |  |  | 4.69 µM (active) | 11.8 µM (active) | 13.2 µM (active) |  | 5.26 µM (active) |  |
| CCCCC(C=O)NC(=O)C(CC(C)C)NC(=O)OCc1ccccc1 (stereo unspecified) | 20.9 µM (active) | inactive | 6.62 µM (active) |  |  |  | 20.9 µM (active) | 23.5 µM (active) |  |  |  | 20.9 µM (active) |  |  |  | inactive |  |  | inactive |
| NCc1c[nH]c(=S)n1[C@H]1CCc2c(F)cc(F)cc2C1 | 13.2 µM (active) | 14.8 µM (active) |  | 18.7 µM (active) | 23.5 µM (active) | 16.6 µM (active) |  | 14.8 µM (active) | 9.35 µM (active) |  | 20.9 µM (active) |  | 20.9 µM (active) |  | 18.7 µM (active) | inactive |  |  |  |
| O=C(O)CCC=CCC[C@@H]1[C@H](N2CCCCC2)[C@@H](O)C[C@@H]1OCc1ccc(-c2ccccc2)cc1 | inactive | inactive | inactive |  | inactive | inactive | inactive | inactive | inactive |  | inactive | inactive | inactive |  |  |  |  |  | inactive |
| CN1C(=O)C[C@H](C(=O)N[C@@H](Cc2cnc[nH]2)C(=O)N2CCC[C@@H]2C(N)=O)NC1=O | 16.6 µM (active) | inactive | 4.69 µM (active) |  |  |  | inactive | inactive |  | inactive | inactive |  | 2.96 µM (active) | inactive | 20.9 µM (active) |  |  |  | inactive |
